# Biological target: Nonstructural protein 3 (Zika virus) (UniProt A0A024AXB9)
# Conditions: PRVABC59, Concentration 10.0 uM
# Chain of Nonstructural protein 3 (Zika virus) (A0A024AXB9 as listed by the source): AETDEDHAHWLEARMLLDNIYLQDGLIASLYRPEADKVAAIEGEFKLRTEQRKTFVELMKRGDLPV
structure (smiles),measurement,setting,value
O=C(Nc1ccc2c(c1)CNC2)c1cc(=O)[nH]c2c(F)cccc12,pKD,"Immobilization level 4900.0 pg/mm2, Rmax 18.0 pg/mm2, ka 230791.194 M-1s-1, kd 7.379 1/s",4.5
same,pKD,"Immobilization level 5500.0 pg/mm2, Rmax 21.0 pg/mm2, ka 297955.59 M-1s-1, kd 8.334 1/s",4.55
CCS(=O)(=O)c1ccc(Cl)cc1C(=O)Nc1ccc2c(c1)CNC2,pKD,"Immobilization level 12000.0 pg/mm2, Rmax 28.0 pg/mm2, ka 273415.174 M-1s-1, kd 3.732 1/s",4.87
O=C(Nc1ccc(C2CCNCC2)cc1)c1cc(Cl)cc2[nH]ncc12,pKD,"Immobilization level 10000.0 pg/mm2, Rmax 4.0 pg/mm2, ka 163257.858 M-1s-1, kd 0.446 1/s",5.56
same,pKD,"Immobilization level 12000.0 pg/mm2, ka 318291.503 M-1s-1, kd 0.429 1/s",5.87
same,pKD,"Immobilization level 13000.0 pg/mm2, ka 203161.324 M-1s-1, kd 0.494 1/s",5.61
Cn1ncc2c(C(=O)Nc3ccc4c(c3)CNC4)cc(C3CC3)nc21,pKD,"Immobilization level 10000.0 pg/mm2, Rmax 33.0 pg/mm2, ka 244724.506 M-1s-1, kd 7.844 1/s",4.49
same,pKD,"Immobilization level 12000.0 pg/mm2, Rmax 31.0 pg/mm2, ka 442165.646 M-1s-1, kd 5.14 1/s",4.93
same,pKD,"Immobilization level 13000.0 pg/mm2, Rmax 33.0 pg/mm2, ka 379334.104 M-1s-1, kd 6.596 1/s",4.76
O=C(Nc1ccc2c(c1)CNC2)c1cc(Cl)ccc1OC1CCCC1,pKD,"Immobilization level 12000.0 pg/mm2, Rmax 40.0 pg/mm2, ka 319034.623 M-1s-1, kd 3.897 1/s",4.91
Cc1ccc(C(C)C)c(C(=O)Nc2ccc3c(c2)CNC3)c1,pKD,"Immobilization level 10000.0 pg/mm2, Rmax 25.0 pg/mm2, ka 195679.525 M-1s-1, kd 7.321 1/s",4.43
same,pKD,"Immobilization level 12000.0 pg/mm2, Rmax 28.0 pg/mm2, ka 382623.73 M-1s-1, kd 5.226 1/s",4.87
same,pKD,"Immobilization level 13000.0 pg/mm2, Rmax 25.0 pg/mm2, ka 300897.372 M-1s-1",4.69
N#C[C@]1(Nc2ccc3c(c2)CNC3)C(=O)Nc2ccc(Cl)cc21,pKD,"Immobilization level 10000.0 pg/mm2, Rmax 25.0 pg/mm2, ka 264211.625 M-1s-1, kd 1.585 1/s",5.22
same,pKD,"Immobilization level 12000.0 pg/mm2, Rmax 32.0 pg/mm2, ka 105814.14 M-1s-1, kd 0.856 1/s",5.09
same,pKD,"Immobilization level 13000.0 pg/mm2, Rmax 39.0 pg/mm2, ka 121808.508 M-1s-1, kd 1.295 1/s",4.97
CCc1ncc(Cl)cc1C(=O)Nc1ccc2c(c1)CNC2,pKD,"Immobilization level 10000.0 pg/mm2, Rmax 18.0 pg/mm2, ka 231152.44 M-1s-1, kd 2.909 1/s",4.9
same,pKD,"Immobilization level 12000.0 pg/mm2, Rmax 36.0 pg/mm2, ka 247716.147 M-1s-1, kd 2.057 1/s",5.08
same,pKD,"Immobilization level 13000.0 pg/mm2, Rmax 25.0 pg/mm2, ka 245446.465 M-1s-1, kd 2.231 1/s",5.04
CCOCCCN1Cc2ccc(NC(=O)c3cc(Cl)cc4[nH]ncc34)cc2C1,pKD,"Immobilization level 3900.0 pg/mm2, Rmax 34.0 pg/mm2, ka 194403.459 M-1s-1, kd 4.353 1/s",4.65
same,pKD,"Immobilization level 4900.0 pg/mm2, Rmax 26.0 pg/mm2, ka 190862.396 M-1s-1, kd 2.393 1/s",4.9
same,pKD,"Immobilization level 5500.0 pg/mm2, Rmax 37.0 pg/mm2, ka 197216.313 M-1s-1, kd 2.701 1/s",4.86
O=C(Nc1ccc2c(c1)CNC2)c1cc(Cl)cc2nccnc12,pKD,"Immobilization level 10000.0 pg/mm2, Rmax 21.0 pg/mm2, ka 195303.568 M-1s-1, kd 2.342 1/s",4.92
same,pKD,"Immobilization level 12000.0 pg/mm2, Rmax 40.0 pg/mm2, ka 106100.572 M-1s-1, kd 1.111 1/s",4.98
same,pKD,"Immobilization level 13000.0 pg/mm2, Rmax 32.0 pg/mm2, ka 148862.644 M-1s-1, kd 1.839 1/s",4.91
Cn1nc(C(=O)Nc2ccc3c(c2)CNC3)c2cc(Br)ccc21,pKD,"Immobilization level 3900.0 pg/mm2, Rmax 7.0 pg/mm2, ka 186374.339 M-1s-1, kd 1.611 1/s",5.06
same,pKD,"Immobilization level 4900.0 pg/mm2, Rmax 17.0 pg/mm2, ka 132352.529 M-1s-1, kd 1.379 1/s",4.98
same,pKD,"Immobilization level 5500.0 pg/mm2, Rmax 22.0 pg/mm2, ka 128273.344 M-1s-1, kd 1.393 1/s",4.96
O=C(Nc1ccc2c(c1)CNC2)c1ccc(F)c2[nH]ncc12,pKD,"Immobilization level 10000.0 pg/mm2, Rmax 1.0 pg/mm2, ka 202467.762 M-1s-1, kd 1.761 1/s",5.06
same,pKD,"Immobilization level 12000.0 pg/mm2, Rmax 8.0 pg/mm2, ka 155094.955 M-1s-1, kd 1.71 1/s",4.96
same,pKD,"Immobilization level 13000.0 pg/mm2, ka 200831.038 M-1s-1, kd 1.747 1/s",5.06
O=C(Nc1ccc(C2CNC2)cc1)c1cc(Cl)cc2[nH]ncc12,pKD,"Immobilization level 10000.0 pg/mm2, Rmax 37.0 pg/mm2, ka 291088.891 M-1s-1, kd 2.184 1/s",5.12
same,pKD,"Immobilization level 12000.0 pg/mm2, Rmax 69.0 pg/mm2, ka 224213.878 M-1s-1, kd 1.69 1/s",5.12
same,pKD,"Immobilization level 13000.0 pg/mm2, Rmax 34.0 pg/mm2, ka 337518.302 M-1s-1, kd 1.709 1/s",5.3
O=C1Cc2c(cc(Br)cc2C(=O)Nc2ccc3c(c2)CNC3)N1,pKD,"Immobilization level 10000.0 pg/mm2, Rmax 28.0 pg/mm2, ka 911035.824 M-1s-1, kd 0.165 1/s",6.74
same,pKD,"Immobilization level 12000.0 pg/mm2, Rmax 50.0 pg/mm2, ka 582104.975 M-1s-1, kd 0.125 1/s",6.67
same,pKD,"Immobilization level 13000.0 pg/mm2, Rmax 39.0 pg/mm2, ka 879294.654 M-1s-1, kd 0.141 1/s",6.79
N#Cc1cc(Cl)cc(C(=O)Nc2ccc3c(c2)CNC3)c1,pKD,"Immobilization level 10000.0 pg/mm2, Rmax 13.0 pg/mm2, ka 937740.865 M-1s-1, kd 1.0 1/s",5.97
same,pKD,"Immobilization level 12000.0 pg/mm2, Rmax 30.0 pg/mm2, ka 568340.521 M-1s-1, kd 0.543 1/s",6.02
same,pKD,"Immobilization level 13000.0 pg/mm2, Rmax 21.0 pg/mm2, ka 849954.362 M-1s-1, kd 0.772 1/s",6.04
Cc1cc(CN)cc(NC(=O)c2cc(Cl)cc3[nH]ncc23)c1,pKD,"Immobilization level 10000.0 pg/mm2, Rmax 32.0 pg/mm2, ka 317735.356 M-1s-1, kd 1.709 1/s",5.27
same,pKD,"Immobilization level 12000.0 pg/mm2, Rmax 41.0 pg/mm2, ka 352403.171 M-1s-1, kd 1.092 1/s",5.51
same,pKD,"Immobilization level 13000.0 pg/mm2, Rmax 26.0 pg/mm2, ka 657032.757 M-1s-1, kd 1.65 1/s",5.6
N#C[C@H](Nc1ccc2c(c1)CNC2)c1cccc2[nH]ncc12,pKD,"Immobilization level 10000.0 pg/mm2, Rmax 24.0 pg/mm2, ka 92252.014 M-1s-1, kd 0.378 1/s",5.39
same,pKD,"Immobilization level 12000.0 pg/mm2, Rmax 16.0 pg/mm2, ka 78971.5 M-1s-1, kd 0.214 1/s",5.57
same,pKD,"Immobilization level 13000.0 pg/mm2, Rmax 22.0 pg/mm2, ka 80847.64 M-1s-1, kd 0.299 1/s",5.43
Cc1ccc(C(=O)Nc2ccc3c(c2)CNC3)c2[nH]ncc12,pKD,"Immobilization level 10000.0 pg/mm2, Rmax 28.0 pg/mm2, ka 287009.784 M-1s-1, kd 5.44 1/s",4.72
same,pKD,"Immobilization level 12000.0 pg/mm2, Rmax 65.0 pg/mm2, ka 163548.417 M-1s-1, kd 3.844 1/s",4.63
same,pKD,"Immobilization level 13000.0 pg/mm2, Rmax 48.0 pg/mm2, ka 218448.051 M-1s-1, kd 4.78 1/s",4.66
Clc1cc(CNc2ccc3c(c2)CNC3)c2cn[nH]c2c1,pKD,"Immobilization level 10000.0 pg/mm2, Rmax 2.0 pg/mm2, ka 219034.03 M-1s-1, kd 0.842 1/s",5.42
same,pKD,"Immobilization level 12000.0 pg/mm2, Rmax 10.0 pg/mm2, ka 126196.485 M-1s-1, kd 1.272 1/s",5
same,pKD,"Immobilization level 13000.0 pg/mm2, ka 206129.831 M-1s-1, kd 1.048 1/s",5.29
CC(C)(C)c1ccc(Cl)cc1C(=O)Nc1ccc2c(c1)CNC2,pKD,"Immobilization level 10000.0 pg/mm2, Rmax 29.0 pg/mm2, ka 451041.562 M-1s-1, kd 5.162 1/s",4.94
same,pKD,"Immobilization level 12000.0 pg/mm2, Rmax 32.0 pg/mm2, ka 233803.873 M-1s-1, kd 2.593 1/s",4.96
same,pKD,"Immobilization level 13000.0 pg/mm2, Rmax 24.0 pg/mm2, ka 278548.314 M-1s-1, kd 2.759 1/s",5
NCCc1ccc(NC(=O)c2cc(Cl)cc3[nH]ncc23)cc1,pKD,"Immobilization level 10000.0 pg/mm2, Rmax 37.0 pg/mm2, ka 181570.157 M-1s-1, kd 4.215 1/s",4.63
same,pKD,"Immobilization level 12000.0 pg/mm2, Rmax 45.0 pg/mm2, ka 212645.467 M-1s-1, kd 3.181 1/s",4.83
same,pKD,"Immobilization level 13000.0 pg/mm2, Rmax 31.0 pg/mm2, ka 239123.399 M-1s-1, kd 3.643 1/s",4.82
CC(C)NC(=O)[C@H](Nc1ccc2c(c1)CNC2)c1cc(Cl)cc2[nH]ncc12,pKD,"Immobilization level 10000.0 pg/mm2, Rmax 25.0 pg/mm2, ka 625134.982 M-1s-1, kd 0.246 1/s",6.4
same,pKD,"Immobilization level 12000.0 pg/mm2, Rmax 48.0 pg/mm2, ka 290518.5 M-1s-1, kd 0.198 1/s",6.17
same,pKD,"Immobilization level 13000.0 pg/mm2, Rmax 30.0 pg/mm2, ka 486694.476 M-1s-1, kd 0.217 1/s",6.35

# — ChEMBL document CHEMBL5598561, “ASAP - In vitro binding kinetics” (2024)
